Screens deposited in PubChem BioAssay by National Center for Advancing Translational Sciences (NCATS).
TSHR antagonist: antagonists of human thyroid stimulating hormone receptor. P16473. activity change, negative = inhibition, % at 11.5 µM. TSHR-expressing cells, TSH-stimulated cAMP HTRF, 2 h; stronger effect = lower value. 330,000 compounds, 0.2% hits;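 active = activity change below a set negative limit, meaning inhibition stronger than a set level, cut at about -70% in these data; inconclusive = activity change between two set negative limits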
Target sequence (P16473 whole entry, looked up): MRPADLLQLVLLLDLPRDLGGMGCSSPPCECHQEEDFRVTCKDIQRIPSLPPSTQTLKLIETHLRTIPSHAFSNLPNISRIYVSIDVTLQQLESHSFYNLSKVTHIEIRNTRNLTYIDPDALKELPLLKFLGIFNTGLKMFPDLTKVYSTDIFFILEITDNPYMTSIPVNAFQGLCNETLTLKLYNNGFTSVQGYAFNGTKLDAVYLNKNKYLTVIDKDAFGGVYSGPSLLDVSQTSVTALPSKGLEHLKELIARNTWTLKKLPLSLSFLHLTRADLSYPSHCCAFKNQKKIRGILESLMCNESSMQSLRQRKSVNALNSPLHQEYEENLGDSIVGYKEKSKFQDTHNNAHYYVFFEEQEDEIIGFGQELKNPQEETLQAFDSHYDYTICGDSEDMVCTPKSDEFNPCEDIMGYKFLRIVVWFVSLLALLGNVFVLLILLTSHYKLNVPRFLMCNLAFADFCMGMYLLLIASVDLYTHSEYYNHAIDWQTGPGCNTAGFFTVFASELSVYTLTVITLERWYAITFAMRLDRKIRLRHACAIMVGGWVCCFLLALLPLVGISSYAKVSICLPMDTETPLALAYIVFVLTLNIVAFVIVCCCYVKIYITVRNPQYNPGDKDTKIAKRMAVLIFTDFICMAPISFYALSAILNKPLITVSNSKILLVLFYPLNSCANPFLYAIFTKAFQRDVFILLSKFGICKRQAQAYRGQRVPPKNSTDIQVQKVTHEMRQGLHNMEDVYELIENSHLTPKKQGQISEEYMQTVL
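Inhibition of cAMP made by TSHR-expressing cells under TSH stimulation (4nM final, EC80; 2 h, 37 deg C) is quantified with a one-step lysis HTRF kit, anti-cAMP cryptate versus cAMP-d2.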
uPA generation: cell surface uPA generation inhibition. cell surface uPA generation assay, qHTS. 330,000 compounds, 0.31% hits. Potency, µM (highest dose often 38.3 µM), most hits filed as inhibitors; active = well fitted inhibition curve with a large enough effect; inconclusive = small, poorly fitted or top-dose-only effect; inactive = no such curve, though single readings can be large or run the other way; tested in mouse RAW 264.7 cells; also: nearly all actives have a fitted effect of over 55% in size
MmCpn inh: inhibitors of Methanococcus maripaludis chaperonin TRiC (MmCpn). 330,000 compounds, 0.031% hits. purified Mm-Cpn ATPase, ADP Transcreener TR-FRET. Potency, µM (top dose mostly 76.9 µM), actives largely listed as inhibitors; active = well fitted inhibition curve with a large enough effect; inconclusive = small, poorly fitted or top-dose-only effect; also: nearly all actives have a fitted effect of over 80% in size
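ATPase read-out: TR-FRET ADP immunoassay (anti-ADP Eu cryptate vs ADP-d2), ex 320 nm, em 590/665 nm; signal drops as ADP forms. Enzyme 25 nM, ATP 10 uM, 30 min at 37°C after 10 min compound preincubation.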
gsp ag: activates gsp, the McCune-Albright syndrome mutation | gsp mutant cells, cAMP HTRF, 30 min | Potency, µM (doses to about 76.9 µM), usual class: activators | 340,000 compounds, 0.13% hits | AID 624287; active = well fitted activation curve with a large enough effect; inconclusive = small, poorly fitted or top-dose-only effect, or another doubt; inactive = no such curve, though single readings can be large or run the other way; cell line not stated here;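 also: phosphodiesterase inhibitor Ro 20-1724 added with compounds to block cAMP breakdown; nearly all actives have a fitted effect of over 60% in size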
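Cells in DMEM/10% FBS with G418 were pretreated with compounds in DMSO plus […] (300 uM stock) for 30 min at 37C. cAMP was measured by HTRF (cAMP-d2 plus anti-cAMP antibody-K) after 30 min at room temperature.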
gsp antagonist: antagonizes gsp, the McCune-Albright syndrome mutation; gsp-mutant cells, cAMP HTRF, 30 min; Potency, µM (doses to about 76.9 µM), most hits filed as inhibitors; 340,000 compounds, 0.4% hits; calls by dose curve; cell line not stated here;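 also: intracellular cAMP measured with PDE inhibitor Ro 20-1724 present during compound exposure; nearly all actives have a fitted effect of over 65% in size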
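HTRF cAMP measurement after 30 min RT detection following 30 min, 37C compound treatment alongside […] (added as 300 uM solution) in G418-selected cells seeded at 2000/well and grown 16–24 h.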
CCT chaperon mod: changes cytosolic chaperonin activity; activity change, % (concentration not given with the values), hits read low; purified chaperonin ATPase assay, HTRF ADP detection, 30 min; 360,000 compounds, 0.3% hits; AID 651819; in the data active = activity change below about -30%
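We incubate TRiC, 40 or 20 nM final, with library compounds at 76 uM and 10 uM ATP for 30 min at 37 °C. ADP formed is detected with Transcreener HTRF reagents after 30 min at room temperature.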
Hits are given with their value; – = inactive; ? = inconclusive; · = no result given; [ ] = remark or other dose. The list is not random: actives were taken first. Their share in the collection is about 1.2%.

SMILES | TSHR antagonist | uPA generation | MmCpn inh | gsp ag | gsp antagonist | CCT chaperon mod
COc1ccccc1OCCCn1cc(C(C)=O)c2ccccc21 | – | – | ? | –[15.4 µM] | ? | –
COC(=O)C1=C(c2ccc3ccccc3c2)C[C@@H]2CC[C@H]1N2C(=O)NCc1ccc(C(F)(F)F)cc1 | – | 11µM | – | – | – | –
COC(=O)C1=C(c2ccc(-c3ccccc3)c(F)c2)C[C@@H]2CC[C@H]1N2C(=O)NCCCOC(C)C | -83 | – | – | – | – | –
Cc1ccc(S(=O)(=O)NCCC(=O)Nc2ccc(Cl)cc2C(=O)c2ccccc2)cc1 | – | – | – | –[15.4 µM] | – | –
C[C@@H]1C[C@@H]([C@H](O)CC2CC(=O)NC(=O)C2)C(=O)[C@@H](C)C1 | – | 0.5µM | – | · | – | –
CCN1C[C@@]2(COC)C3[C@@H](OC)[C@H]4[C@@H]1[C@@]3(C1C[C@H]3[C@H](OC(C)=O)C1[C@]4(OC(C)=O)C[C@H]3OC)[C@@H](OC)C[C@H]2OC(C)=O (stereo partly specified) | · | – | · | · | – | –
C/C1=C\[C@@H](C)C/C=C/[C@H]2[C@@H]3O[C@]3(C)[C@@H](C)[C@H]3[C@H](Cc4c[nH]c5ccccc45)NC(=O)[C@]32C(=O)/C=C/C(=O)[C@@H]1O | – | 0.79µM | · | · | – | –
CCC(=NCCCn1ccnc1)c1c(O)n(-c2ccccc2)c(=O)[nH]c1=O | – | – | – | –[15.4 µM] | – | –
CN(CC(=O)Nc1cccc(F)c1)CC(=O)Nc1cccc(S(=O)(=O)N(C)c2ccccc2)c1 | · | – | · | –[15.4 µM] | 50µM | –
CN1CCC23c4c5ccc(O)c4O[C@@H]2[C@H](O)C=CC3C1C5 (stereo partly specified) | – | – | – | · | – | -45
CC12Cc3cn[nH]c3C=C1CCC1C2CCC2(C)C1CCC2(C)O (stereo unspecified) | · | – | · | – | ? | –
COC(=O)C1=C(c2ccc3ccccc3c2)C[C@@H]2CC[C@H]1N2C(=O)NCCCOC(C)C | – | – | – | – | – | –
COc1ccc(-[n+]2c(-c3ccccc3)cc(-c3ccccc3)cc2-c2ccccc2)cc1 | – | ? | – | · | – | –
COc1cc2c(cc1C=O)OCO2 | – | – | – | –[15.4 µM] | – | –
Cc1[nH]c(=S)c(C#N)c2c1CCCC2 | – | – | – | 14µM | – | –
CCOC(=O)C1C(OC(=O)c2ccccc2)CC2CCC1N2C (stereo unspecified) | · | – | · | · | – | –
Cc1noc(C)c1CSCC(=O)Nc1ccc(C#N)c(Cl)c1 | – | – | – | – | ? | –
C[C@@H]1CN([C@@H](C)CO)C(=O)CCCn2cc(nn2)CO[C@H]1CN(C)C(=O)Oc1ccc2ccccc2c1 | · | · | · | – | · | –
Cc1cccc(-n2ncc3c(NCCCO)ncnc32)c1 | – | 1.8µM | – | – | – | –
COC(=O)C1=C(c2ccc(F)cc2F)C[C@@H]2CC[C@H]1N2C(=O)NC1Cc2ccccc2C1 | – | – | – | · | – | –
CC[N+](CC)(CC)CC | – | – | – | · | 35µM | –
Fc1ccc(C[n+]2c(-c3ccccc3)cc(-c3ccccc3)cc2-c2ccccc2)cc1 | – | 8.9µM | – | · | – | –
CC(C)(C)c1cc([N+](=O)[O-])cc(C(C)(C)C)c1O | – | 7.9µM | – | – | ? | –
COC(=O)c1cccc(NC(=O)Nc2ccc(Cl)c(Cl)c2)c1 | – | ? | – | – | 35µM | –
CN1C(=O)C(=Cc2ccccc2OCCOc2ccc([N+](=O)[O-])cc2)C(=O)N(C)C1=O | – | – | – | – | – | –
SMILES | TSHR antagonist | uPA generation | MmCpn inh | gsp ag | gsp antagonist | CCT chaperon mod
Cc1cc(-c2ccccc2)n(-c2cc(N/N=C/c3ccccc3O)ncn2)n1 | – | 10µM | – | ? | – | –
O=P(O)(Oc1ccccc1)c1ccccc1 | · | – | · | – | – | –
Oc1ccc(-[n+]2c(-c3ccccc3)cc(-c3ccccc3)cc2-c2ccccc2)cc1 | – | ? | – | · | 50µM | –
CCOC(=O)Cn1cc(C(=O)c2ccccc2F)c2ccccc21 | – | – | – | – | – | –
COC(=O)C1=C(c2ccc(-c3ccccc3)c(F)c2)C[C@@H]2CC[C@H]1N2C(=O)NCCc1ccccc1 | -71 | ? | – | – | – | –
Cc1cc(C)n(-c2ccc(NN=C(C#N)C#N)cc2)n1 | – | ? | – | – | ? | –
COc1ccccc1OCCCn1cc(C(=O)C2CC2)c2ccccc21 | – | – | – | –[15.4 µM] | 45µM | –
CN(C)c1ccc(/C=C/C=C/c2sc3ccccc3[n+]2C)cc1 | – | – | ? | – | 28µM | –
COC(=O)[C@@H]1N=C(c2ccc(OC)cc2)O[C@]12C(=O)N(Cc1ccc(OC)cc1)c1ccccc12 | · | · | · | · | · | -47
C/C=C(\C)C(=O)N[C@@H](c1ccccc1)[C@@H](O)C(=O)O[C@H]1C[C@@]2(O)[C@@H](OC(=O)c3ccccc3)C3[C@](C)(C(=O)[C@H](O)C(=C1C)C2(C)C)[C@@H](O)C[C@H]1OC[C@@]31OC(C)=O (stereo partly specified) | – | 0.71µM | – | ? | – | –
COc1ccc(Cn2c(O)c(/C=N/NC(=O)c3ccccc3)c(=O)[nH]c2=O)cc1 | – | – | – | – | – | –
C[C@@H]1O[C@@H](O[C@H]2C[C@@H](O)[C@]3(CO)[C@H]4[C@H](O)C[C@]5(C)[C@@H](C6COC(=O)C6)CC[C@]5(O)[C@@H]4CC[C@]3(O)C2)[C@H](O)[C@H](O)[C@H]1O (stereo partly specified) | ? | – | – | · | – | –
